Source: PubChem BioAssay (EPA / NIEHS)
Activity calls are given as the source filed them. Rule for the calls: active = hit-call score of the fitted dose curve at least 0.9, where 1 is the maximum; inactive = score below 0.9.

Read-out: TIMP metallopeptidase inhibitor 2 (TIMP2), TIMP2 (gene 7077)
Assay: BSK_KF3CT_TIMP2: BioMAP Diversity Plus: KF3CT Assay for TIMP metallopeptidase inhibitor 2 (TIMP2) Biomarker Activity (AID 2283071)
Details: primary human keratinocytes with fibroblasts; actives raise or lower the signal
Method in brief: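 Cells: human keratinocytes co-cultured with foreskin fibroblasts. Treat with chemical, 24 h. Measure TIMP-2 by ELISA; fit curves bidirectionally vs DMSO baseline.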

| SMILES | outcome | AC50 |
| --- | --- | --- |
| O=C(O)C(Cl)(Cl)Cl | inactive | – |
| Oc1cccc2cccnc12 | – | 3.68 µM (active) |
| CC(=O)OC(c1ccccc1)C(Cl)(Cl)Cl (centres undefined) | inactive | – |
| C[C@]12CCC(=O)C[C@@H]1CC[C@@H]1[C@@H]2CC[C@]2(C)[C@@H](O)CC[C@@H]12 | inactive | – |
| COP(=S)(OC)Oc1ccc(Sc2ccc(OP(=S)(OC)OC)cc2)cc1 | inactive | – |
| C(=NC1CCCCC1)=NC1CCCCC1 | – | 20 µM (active) |
| COc1cc(OC)nc(NC(=O)NS(=O)(=O)c2ncccc2C(=O)N(C)C)n1 | inactive | – |
| CC12CC1(C)C(=O)N(c1cc(Cl)cc(Cl)c1)C2=O (centres undefined) | inactive | – |
| COC(=O)c1sccc1S(=O)(=O)NC(=O)Nc1nc(C)nc(OC)n1 | inactive | – |
| C=C(C)C(=O)[O][Sn]([CH2]CCC)([CH2]CCC)[CH2]CCC | – | 0.148 µM (active) |
| CC(C)(C)c1cc(O)ccc1O | – | 20 µM (active) |
| CC(C)(c1ccccc1)c1ccc(O)c(C(C)(C)c2ccccc2)c1 | – | 2.17 µM (active) |
| CCCCCCCCc1ccc(O)cc1 | – | 30 µM (active) |
| O=C(Nc1ccc2[nH]ccc2c1)c1cc2cc(F)ccc2n1Cc1cccc(F)c1 | – | 7.19 µM (active) |
| O=C(OC1CCCCC1)c1ccccc1C(=O)OC1CCCCC1 | – | 20.9 µM (active) |
| C=CC(=O)OCCCCCC(C)C | inactive | – |
| CC(C)(C)CC(C)(C)c1ccc(O)cc1 | – | 7.95 µM (active) |

| SMILES | outcome | AC50 |
| --- | --- | --- |
| CCNc1nc(NC(C)(C)C)nc(SC)n1 | – | 20 µM (active) |
| CC(=O)[O][Hg][c]1ccccc1 | – | 0.148 µM (active) |
| Nc1cccc2ccccc12 | inactive | – |
| ClCC(Cl)CCl | inactive | – |
| CCOP(=S)(OCC)Oc1nc(Cl)c(Cl)cc1Cl | inactive | – |
| CCOP(=S)(OCC)SCSP(=S)(OCC)OCC | inactive | – |
| CCOP(=S)(OCC)SCCS(=O)(=O)CC | inactive | – |
| CCOP(=S)(OCC)Oc1ccc(S(C)=O)cc1 (centres undefined) | inactive | – |
| COC[C@H](C)N(C(=O)CCl)c1c(C)csc1C | inactive | – |
| ClC(Cl)=C(Cl)C(Cl)=C(Cl)Cl | – | 26.9 µM (active) |
| COC(=O)Cc1ccccc1 | inactive | – |
| O=[N+]([O-])c1ccc(O)c([N+](=O)[O-])c1 | inactive | – |
| Nc1ncc([N+](=O)[O-])s1 | inactive | – |
| NC(=S)Nc1ccccc1 | inactive | – |
| CCC(C)(C)c1ccc(O)c(C(C)(C)CC)c1 | – | 9.47 µM (active) |
| O=C(O)CCC(F)(C(F)(F)F)C(F)(F)F | inactive | – |
| CCCCC(CC)CO[N+](=O)[O-] (centres undefined) | – | 31.7 µM (active) |

Read-out: Transforming growth factor beta 1 (TGFb1), TGFB1 (gene 7040)
Assay: BSK_KF3CT_TGFb1: BioMAP Diversity Plus: KF3CT Assay for Transforming growth factor beta 1 (TGFb1) Biomarker Activity (AID 2283072)
Details: primary human keratinocytes with fibroblasts; actives raise or lower the signal
Method in brief: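 Primary human skin cells (keratinocytes, foreskin fibroblasts) were co-cultured, exposed to test chemical and sampled at 24 h. TGF-b1 levels were measured by ELISA and fitted bidirectionally relative to DMSO.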

| SMILES | outcome | AC50 |
| --- | --- | --- |
| O=C(O)C(Cl)(Cl)Cl | inactive | – |
| Oc1cccc2cccnc12 | – | 2.35 µM (active) |
| C[C@]12CCC(=O)C[C@@H]1CC[C@@H]1[C@@H]2CC[C@]2(C)[C@@H](O)CC[C@@H]12 | inactive | – |
| COP(=S)(OC)Oc1ccc(Sc2ccc(OP(=S)(OC)OC)cc2)cc1 | inactive | – |
| C(=NC1CCCCC1)=NC1CCCCC1 | – | 9.13 µM (active) |
| COc1cc(OC)nc(NC(=O)NS(=O)(=O)c2ncccc2C(=O)N(C)C)n1 | inactive | – |
| CC12CC1(C)C(=O)N(c1cc(Cl)cc(Cl)c1)C2=O (centres undefined) | inactive | – |
| COC(=O)c1sccc1S(=O)(=O)NC(=O)Nc1nc(C)nc(OC)n1 | inactive | – |
| C=C(C)C(=O)[O][Sn]([CH2]CCC)([CH2]CCC)[CH2]CCC | – | 0.148 µM (active) |
| CC(C)(C)c1cc(O)ccc1O | – | 20 µM (active) |
| CC(C)(c1ccccc1)c1ccc(O)c(C(C)(C)c2ccccc2)c1 | – | 2.83 µM (active) |
| CCCCCCCCc1ccc(O)cc1 | – | 22.4 µM (active) |
| O=C(Nc1ccc2[nH]ccc2c1)c1cc2cc(F)ccc2n1Cc1cccc(F)c1 | – | 6.88 µM (active) |
| O=C(OC1CCCCC1)c1ccccc1C(=O)OC1CCCCC1 | – | 2.62 µM (active) |
| C=CC(=O)OCCCCCC(C)C | inactive | – |
| CCNc1nc(NC(C)(C)C)nc(SC)n1 | inactive | – |
| CC(=O)[O][Hg][c]1ccccc1 | – | 0.146 µM (active) |
| Nc1cccc2ccccc12 | inactive | – |
| ClCC(Cl)CCl | inactive | – |
| CCOP(=S)(OCC)Oc1nc(Cl)c(Cl)cc1Cl | inactive | – |
| CCOP(=S)(OCC)SCSP(=S)(OCC)OCC | inactive | – |
| CCOP(=S)(OCC)SCCS(=O)(=O)CC | inactive | – |
| CCOP(=S)(OCC)Oc1ccc(S(C)=O)cc1 (centres undefined) | inactive | – |
| COC[C@H](C)N(C(=O)CCl)c1c(C)csc1C | inactive | – |
| ClC(Cl)=C(Cl)C(Cl)=C(Cl)Cl | – | 29.2 µM (active) |
| O=[N+]([O-])c1ccc(O)c([N+](=O)[O-])c1 | inactive | – |
| Nc1ncc([N+](=O)[O-])s1 | inactive | – |
| NC(=S)Nc1ccccc1 | inactive | – |
| CCC(C)(C)c1ccc(O)c(C(C)(C)CC)c1 | – | 8.12 µM (active) |
| CCCCC(CC)CO[N+](=O)[O-] (centres undefined) | inactive | – |

Read-out: C-C motif chemokine 2 (Homo sapiens) (UniProt P13500)
Assay: BSK_KF3CT_MCP1: BioMAP Diversity Plus: KF3CT Assay for Monocyte Chemoattractant Protein 1 (MCP1/CCL2) Biomarker Activity (AID 2283073)
Details: primary human keratinocytes with fibroblasts; actives raise or lower the signal
Method in brief: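 Keratinocytes and foreskin fibroblasts were co-cultured, dosed with chemical, and sampled 24 h later. MCP-1 was quantified by ELISA, and the endpoint was analyzed with bidirectional fitting using DMSO as negative control.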

| SMILES | outcome | AC50 |
| --- | --- | --- |
| O=C(O)C(Cl)(Cl)Cl | inactive | – |
| Oc1cccc2cccnc12 | – | 2 µM (active) |
| CC(=O)OC(c1ccccc1)C(Cl)(Cl)Cl (centres undefined) | inactive | – |
| C[C@]12CCC(=O)C[C@@H]1CC[C@@H]1[C@@H]2CC[C@]2(C)[C@@H](O)CC[C@@H]12 | inactive | – |
| COP(=S)(OC)Oc1ccc(Sc2ccc(OP(=S)(OC)OC)cc2)cc1 | inactive | – |
| C(=NC1CCCCC1)=NC1CCCCC1 | – | 29.4 µM (active) |
| COc1cc(OC)nc(NC(=O)NS(=O)(=O)c2ncccc2C(=O)N(C)C)n1 | inactive | – |
| CC12CC1(C)C(=O)N(c1cc(Cl)cc(Cl)c1)C2=O (centres undefined) | inactive | – |
| COC(=O)c1sccc1S(=O)(=O)NC(=O)Nc1nc(C)nc(OC)n1 | inactive | – |
| CC(C)(C)c1cc(O)ccc1O | – | 36 µM (active) |
| CC(C)(c1ccccc1)c1ccc(O)c(C(C)(C)c2ccccc2)c1 | – | 4.19 µM (active) |
| O=C(Nc1ccc2[nH]ccc2c1)c1cc2cc(F)ccc2n1Cc1cccc(F)c1 | – | 6.52 µM (active) |
| O=C(OC1CCCCC1)c1ccccc1C(=O)OC1CCCCC1 | inactive | – |
| C=CC(=O)OCCCCCC(C)C | inactive | – |
| CC(C)(C)CC(C)(C)c1ccc(O)cc1 | – | 6.72 µM (active) |
| CCNc1nc(NC(C)(C)C)nc(SC)n1 | inactive | – |
| ClCC(Cl)CCl | inactive | – |
| CCOP(=S)(OCC)Oc1nc(Cl)c(Cl)cc1Cl | inactive | – |
| CCOP(=S)(OCC)SCSP(=S)(OCC)OCC | inactive | – |
| CCOP(=S)(OCC)SCCS(=O)(=O)CC | inactive | – |
| CCOP(=S)(OCC)Oc1ccc(S(C)=O)cc1 (centres undefined) | inactive | – |
| COC[C@H](C)N(C(=O)CCl)c1c(C)csc1C | inactive | – |
| ClC(Cl)=C(Cl)C(Cl)=C(Cl)Cl | – | 20 µM (active) |
| COC(=O)Cc1ccccc1 | inactive | – |
| O=[N+]([O-])c1ccc(O)c([N+](=O)[O-])c1 | inactive | – |
| Nc1ncc([N+](=O)[O-])s1 | inactive | – |
| NC(=S)Nc1ccccc1 | inactive | – |
| CCC(C)(C)c1ccc(O)c(C(C)(C)CC)c1 | – | 10.6 µM (active) |
| O=C(O)CCC(F)(C(F)(F)F)C(F)(F)F | inactive | – |
| CCCCC(CC)CO[N+](=O)[O-] (centres undefined) | – | 30.4 µM (active) |
